Assay outcomes as filed in PubChem BioAssay.
JMJD2A Tudor inh = JMJD2A Tudor domain (human) inhibition. O75164. 4.4% of 390,000 active. AlphaScreen JMJD2A-Tudor / H3K4me3 peptide binding. Potency, µM (titrated, usually from 114 µM), without a hit: at the top dose activity change, negative = inhibition, usual class: inhibitors; note: % is set by controls: 0 for no effect and ±100 for the full control effect; nearly all actives have a fitted effect of over 50% in size
VDR inhibitor = vitamin D3 receptor (human) inhibition | VDR-SRC2-3 peptide fluorescence polarization, 2 h | P11473 | 0.93% of 400,000 active | Potency, µM, for the others: max response, negative = inhibition, hits mostly inhibitors | AID 504847; note: % is set by controls: 0 for no effect and ±100 for the full control effect
Target sequence (P11473 whole entry, looked up): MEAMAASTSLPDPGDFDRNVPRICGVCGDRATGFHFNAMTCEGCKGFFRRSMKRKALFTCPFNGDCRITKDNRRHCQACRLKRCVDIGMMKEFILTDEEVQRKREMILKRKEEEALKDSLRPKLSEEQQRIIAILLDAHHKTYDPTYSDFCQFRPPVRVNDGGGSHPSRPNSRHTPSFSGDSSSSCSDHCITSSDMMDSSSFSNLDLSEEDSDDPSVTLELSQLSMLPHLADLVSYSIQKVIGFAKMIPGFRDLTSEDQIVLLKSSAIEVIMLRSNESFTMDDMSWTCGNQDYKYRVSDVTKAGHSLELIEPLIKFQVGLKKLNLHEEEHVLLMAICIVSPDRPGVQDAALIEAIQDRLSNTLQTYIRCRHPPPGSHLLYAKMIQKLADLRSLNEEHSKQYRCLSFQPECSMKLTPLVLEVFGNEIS
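After 23 nl compound addition and a short centrifugation, plates sat for 2 hours at ambient temperature; polarization of fluorescence then indicated loss of VDR binding to peptide SRC2-3.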
BAZ2B inh = BAZ2B (human) inhibition. Q9UIF8. AlphaScreen BAZ2B-H3K14Ac peptide displacement. Potency, µM (highest dose often 114 µM), without a hit: at the top dose activity change, negative = inhibition, most hits filed as inhibitors. 4.4% of 360,000 active. AID 504333; note: % is set by controls: 0 for no effect and ±100 for the full control effect; nearly all actives have a fitted effect of over 60% in size
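AlphaScreen displacement of biotin-H3(5-23)K14Ac peptide (50 nM final) from BAZ2B (50 nM final) in PBS pH 7.4, 0.01% Tween-20; complex preformed 30 min RT, then compounds (top 110 uM) 30 min RT, beads 20 min dark.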
PLK1 PBD inh = PLK1 (human) polo-box domain binding inhibition; P53350; Plk1 PBD binding of FITC phosphopeptide, fluorescence polarization; Potency, µM, without a hit: max response, negative = inhibition, hits mostly inhibitors; 2.8% of 360,000 active; note: series mostly up to about 57 µM; % is set by controls: 0 for no effect and ±100 for the full control effect; nearly all actives have a fitted effect of over 65% in size
G9a inh = inhibitors of human histone lysine methyltransferase G9a. Q96KQ7. G9a H3K9 monomethylation, AlphaScreen, 2 h. Potency, µM (series often up to 102 µM), without a hit: at the top dose activity, negative = inhibition, actives largely listed as inhibitors. 8.8% of 350,000 active. AID 504332; note: % is set by controls: 0 for no effect and ±100 for the full control effect; nearly all actives have a fitted effect of over 75% in size
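Compounds were preincubated with 20 nM G9a for 15 min, after which biotinylated H3K9 peptide (500 nM) and SAM (20 uM) started a 2 h room-temperature reaction. Monomethylated product was quantified by antibody-based AlphaScreen chemiluminescence.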
HP1b binding inh = inhibitors of HP1-beta chromodomain binding to methylated histone tails; Potency, µM (highest dose often 114 µM), for the others: at the highest dose activity change, negative = inhibition, hits mostly inhibitors; AlphaScreen HP1-beta / biotin-H3K9me3 peptide binding; 0.56% of 390,000 active; note: nearly all actives have a fitted effect of over 70% in size
Target sequence (P83916 whole entry, looked up): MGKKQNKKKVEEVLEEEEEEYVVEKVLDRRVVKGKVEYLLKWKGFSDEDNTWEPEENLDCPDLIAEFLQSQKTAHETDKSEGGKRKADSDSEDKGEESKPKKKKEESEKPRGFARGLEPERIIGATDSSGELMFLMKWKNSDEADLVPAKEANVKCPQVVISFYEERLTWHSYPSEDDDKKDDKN
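AlphaScreen: HP1-beta (50 nM) preformed 30 min with biotin-H3(1-18)K9me3 peptide (50 nM) in PBS pH 7.4, 0.01% Tween-20. Compound added for 30 min at RT, then streptavidin donor/nickel chelate acceptor beads (10 ug/mL) for 30 min.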
* hit, by the source's call; ? = inconclusive; . = not tested or not shown; [ ] = another dose, or the depositor's remark. The list is not random: actives were taken first. Their share in the collection is about 11%. Calls come from the whole dose curve; as a rule, active = well fitted curve in the direction sought with a large enough effect; inconclusive = small, poorly fitted or top-dose-only effect, or another doubt; inactive = no such curve, though single readings can be large; an effect the other way counts as inactive or inconclusive. Potency is the fitted concentration of half-maximal effect.

SMILES | JMJD2A Tudor inh | VDR inhibitor | BAZ2B inh | PLK1 PBD inh | G9a inh | HP1b binding inh
CC(C)(C)OC(=O)N/N=C/c1ccc(N2CCOCC2)s1 | -16% | -9% | -4% | 0% | 16µM* | 12%
COc1cc(CN2CCN(c3cccc(C)c3C)CC2)cc([N+](=O)[O-])c1O | 2.2µM* | -6% | 50µM* | -20% | 11µM* | ?
COc1ccc(CNC(=O)c2nc(S(=O)(=O)Cc3ccccc3)ncc2Cl)cc1 | -1% | ? | -37% | 24µM* | ? | 27%
CCOC(=O)NNc1ccc(C(F)(F)F)cn1 | 10µM* | -1% | 1% | 1% | 7% | 12%
COc1cccc(OC)c1C(=O)Nc1ccc(N2CCCC2)cc1 | ? | 3% | ? | -24% | 13µM* | -13%
Cc1ccc(Sc2ncccc2C(=O)NCC(c2ccc(F)cc2)N2CCOCC2)cc1C (stereo not given) | ? | 1% | -9% | 1% | 0.89µM* | 38%
COc1ccc(C(=O)NCc2ccc3c(c2)OCO3)cc1S(=O)(=O)N1CCCC1 | -10% | 7% | -11% | -2% | -44%[59 µM] | 26%
COc1cc(C=C2CN(C)C(=O)C2=O)ccc1O | . | . | . | -4% | . | .
O=C(NNC(=O)c1ccc(Oc2ccc(C3SCCS3)cc2)o1)c1ccc(Cl)cc1 | -7% | -12% | -36% | -1% | -29% | 32%
Cc1ccc(NC(=O)CN2C(=O)CCc3cc(S(=O)(=O)N4CCOCC4)ccc32)cc1N(C)C | ? | 2% | ? | . | -40%[59 µM] | -19%
COc1ccc(OC)c(CN2CCC(Cc3ccccc3)CC2)c1 | 50µM* | -8% | 56µM* | 1% | . | ?
COCCNC(=S)N(CCc1c(C)[nH]c2ccc(C)cc12)Cc1ccco1 | ? | 16% | 35µM* | -3% | 45µM* | -15%
COc1cc2c(cc1OC)/C(=C/C(=O)c1ccc([N+](=O)[O-])c(C)c1)NCC2 | 20µM* | ? | -30% | 19µM* | -7% | 9%
COC(=O)c1ccc(NC(=O)CN2C(=O)CSC2=O)cc1 | -8% | 1% | 23% | -10% | 0%[12.7 µM] | 5%
CCOc1cc(-c2nnc(SCC(=O)NCc3ccc(C)cc3)nc2-c2ccc(OC)c(OCC)c2)ccc1OC | -28% | 9% | 56µM* | . | 10µM* | 15%
COc1ccc(NC(=O)CSc2nnc(NC(=O)c3ccccc3C(=O)O)s2)cc1 | 50µM* | -14% | -3% | 17µM* | ? | -6%
COc1ccc(C(=O)/C=C/c2cc(C(=O)O)cc3c2OCOC3)c(O)c1 | -17% | ? | ? | -26% | ? | 9%
CCCOc1ccc(N2C(=O)CC(N3CCN(c4nc5ccccc5s4)CC3)C2=O)cc1 (stereo not given) | -9% | 15% | 28% | -8% | 45µM* | 44%
Cc1nc2ccccc2n1/N=C/c1ccc([N+](=O)[O-])s1 | -19% | -1% | -33% | -6% | 50µM* | -23%
O=C(COc1ccc(F)cc1)Nc1ccccc1OCc1cc(=O)n2ccccc2n1 | -12% | -3% | 9% | . | 4%[59 µM] | 14%[57 µM]
Cc1ccc(NS(=O)(=O)c2cc([N+](=O)[O-])ccc2NNC(=S)Nc2cc(C)ccc2C)c(C)c1 | 40µM* | ? | 32µM* | ? | 2.5µM* | ?
COCCCNc1oc(-c2ccc(COc3ccc(Cl)cc3)o2)nc1C#N | ? | 18% | ? | . | 8.9µM* | -28%
CCN(CC)CCNC(=O)c1cc(-c2ccco2)nc2ccccc12 | 63µM* | -5% | -29% | ? | 32µM* | -2%
Cc1ccccc1Cn1nc(C)c(NC(=O)C2c3ccccc3Oc3ccccc32)c1C | -10% | -11% | -1% | -9% | 16%[59 µM] | 9%
CCOc1ccc(OCC)c(NC(=O)CC(C)n2nc(C)cc2C)c1 (stereo not given) | -22% | 9% | -15% | . | 0%[59 µM] | 26%
SMILES | JMJD2A Tudor inh | VDR inhibitor | BAZ2B inh | PLK1 PBD inh | G9a inh | HP1b binding inh
O=C(Cn1nc(-c2cccs2)ccc1=O)Nc1ccc(Br)cc1 | -16% | -1% | -17% | -11% | 11% | 3%
Cn1cnc([N+](=O)[O-])c1Oc1ccccc1 | -1% | 0% | 5% | 0% | 6% | 46%
CCOc1ccccc1N1CCN(C2=C(NS(=O)(=O)c3cccs3)C(=O)c3ccccc3C2=O)CC1 | 8.9µM* | 3% | 8.9µM* | -4% | ? | ?
CC(C)C[C@H](NC(=O)[C@H](CC(C)C)NC(=O)[C@@H](Cc1c[nH]c2ccccc12)NC(=O)[C@H](Cc1ccccc1)NC(=O)[C@@H](Cc1c[nH]c2ccccc12)NC(=O)[C@H](CCC(N)=O)NC(=O)[C@H](CCC(N)=O)NC(=O)[C@@H]1CCCN1C(=O)[C@H](CCCCN)NC(=O)[C@@H]1CCCN1C(=O)[C@@H](CCCNC(=N)N)NC(=O)[C@@H]1CCCN1C(=O)CNC(=O)[C@H](CC(C)C)NC(=O)[C@H](CC(C)C)NC(=O)[C@H](Cc1ccc(O)cc1)NC(=O)CNC(=O)[C@H](C)NC(=O)[C@H](CO)NC(=O)[C@H](CC(N)=O)NC(=O)[C@H](CC(C)C)NC(=O)[C@@H](NC(=O)[C@H](Cc1c[nH]c2ccccc12)NC(=O)CN)[C@@H](C)O)C(N)=O | . | 9% | . | . | . | .
O=C(NCc1ccccc1)NC1COc2ccccc2C1 (stereo not given) | -8% | -1% | 12% | . | 1%[59 µM] | -27%[57 µM]
COc1ccc(Nc2c(-c3ccc(C)o3)nc3cc(C)ccn23)cc1 | ? | -8% | ? | . | 16µM* | -14%
COc1ccccc1C(=O)Nc1cc(C)on1 | 1% | ? | 2% | -10% | -20% | 50%
Cc1cc(C)cc(C(O)c2ncc(-c3cccc(C(F)(F)F)c3)[nH]2)c1 (stereo not given) | . | . | . | 1% | . | .
CCOc1cc(C(=O)NCc2ccccc2)ccc1OCC(=O)N1CCOCC1 | -9% | 22% | -23% | -8% | -66% | 39%
O=[N+]([O-])c1cccc(N=Cc2ccccc2)c1 | -15% | -2% | . | -5% | . | 22%
COC(=O)C1=C(C)N(Cc2ccccc2)C(=NCc2ccc(OC)cc2)N[C@H]1c1cccc(F)c1 | ? | 0% | ? | -8% | 79µM* | 0%
O=C1NC(=S)NC1=Cc1ccco1 | 22µM* | 28µM* | . | 24µM* | . | 35µM*
CC(/C=C/c1ccc2c(c1)OCO2)=N/NC(=O)c1ccc(C)nc1 | -25% | -5% | -7% | -4% | 55%[59 µM] | 15%
Cc1ccccc1NC(=S)NC(NC(=O)COc1ccccc1)C(Cl)(Cl)Cl (stereo not given) | -6% | -1% | 9% | -11% | 8% | 19%
Cc1ccc(Nc2c(-c3ccccc3)nc3cnccn23)cc1 | 10% | 2% | -12% | -7% | 10% | 36%
